Test results: PubChem BioAssay AID1159580 (chemical genetic matrix, 2015)
“And” between values parts separate entries of the source, which are not always exact repeats. Identical values can stand only once. The whole screen tested about 5,500 compounds, of which about 2,000 (36%) were called active. Inconclusive results (about 18%) are left out. Cut-off read from the data, not from the text of the source: active = normalized growth mostly below about 0.91 (no sharp cut-off); inconclusive = no clear call, values can overlap the other calls; inactive = mostly above about 0.92. This is one part of the list.

Test: chemical genetic growth profiling, strain panel (AID 1159580);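 note: tested at 20 µM; growth read once vehicle control cultures reached saturation at 30 °C; 1 = growth at the plate median or of vehicle wells; lower values mean less growth of the strain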
Conditions: S. cerevisiae deletion strains, growth OD

Measured: normalized growth

N=c1ccn2c(n1)O[C@@H]1C2O[C@H](CO)[C@H]1O (stereo not given in full)
inactive: locus YAL021C, strain ccr4, stronger effect = lower value 1.02 | locus YAL026C, strain drs2, stronger effect = lower value 0.981 | locus YAL030W, strain snc1, stronger effect = lower value 0.987 | locus YBL061C, strain skt5, stronger effect = lower value 0.985 | locus YBR009C, strain hhf1, stronger effect = lower value 0.965 | locus YBR021W, strain FUR4, stronger effect = lower value 1.01 | locus YBR023C, strain chs3, stronger effect = lower value 0.99 | locus YBR171W, strain sec66, stronger effect = lower value 0.988 | locus YBR229C, strain ROT2, stronger effect = lower value 1 | locus YBR231C, strain swc5, stronger effect = lower value 0.98 | locus YBR279W, strain paf1, stronger effect = lower value 0.992 | locus YCL011C, strain gbp2, stronger effect = lower value 0.984 | locus YCL016C, strain dcc1, stronger effect = lower value 0.983 | locus YCL029C, strain bik1, stronger effect = lower value 1.01 | locus YCL061C, strain MRC1, stronger effect = lower value 0.988 | locus YCL069W, strain vba3, stronger effect = lower value 0.991 | locus YCR088W, strain abp1, stronger effect = lower value 0.993 | locus YDL005C, strain med2, stronger effect = lower value 0.992 | locus YDL035C, strain GPR1, stronger effect = lower value 1.01 | locus YDL040C, strain nat1, stronger effect = lower value 0.979 | locus YDL074C, strain BRE1, stronger effect = lower value 1.02 | locus YDL101C, strain DUN1, stronger effect = lower value 1.01 | locus YDL185W, strain tfp1, stronger effect = lower value 1.01 | locus YDL192W, strain arf1, stronger effect = lower value 1.01 | locus YDR001C, strain nth1, stronger effect = lower value 0.982 | locus YDR069C, strain doa4, stronger effect = lower value 0.962 | locus YDR101C, strain arx1, stronger effect = lower value 0.987 | locus YDR137W, strain rgp1, stronger effect = lower value 0.982 | locus YDR159W, strain sac3, stronger effect = lower value 0.939 | locus YDR162C, strain NBP2, stronger effect = lower value 1.01 | locus YDR195W, strain ref2 0.91 | locus YDR297W, strain sur2, stronger effect = lower value 0.996 | locus YDR318W, strain mcm21, stronger effect = lower value 1 | locus YDR334W, strain swr1, stronger effect = lower value 0.985 | locus YDR335W, strain msn5, stronger effect = lower value 0.979 | locus YDR388W, stronger effect = lower value 1.01 | locus YDR392W, strain spt3, stronger effect = lower value 0.83 | locus YDR502C, strain sam2, stronger effect = lower value 1.03 | locus YEL003W, strain gim4, stronger effect = lower value 0.984 | locus YEL037C, strain rad23, stronger effect = lower value 0.991 | locus YEL061C, strain CIN8 (second series), stronger effect = lower value 0.984 | locus YEL061C, strain CIN8, stronger effect = lower value 1.01 | locus YER015W, strain faa2, stronger effect = lower value 0.985 | locus YER016W, strain bim1, stronger effect = lower value 0.982 | locus YER110C, stronger effect = lower value 1.01 | locus YER111C, strain swi4, stronger effect = lower value 0.974 | locus YER155C, strain BEM2 (second series), stronger effect = lower value 0.949 | locus YER155C, strain BEM2, stronger effect = lower value 1 | locus YER167W, strain BCK2, stronger effect = lower value 1.01 | locus YFR010W, strain ubp6, stronger effect = lower value 0.975 | locus YGL078C, strain dbp3, stronger effect = lower value 1.01 | locus YGL086W, strain mad1, stronger effect = lower value 1.01 | locus YGL167C, strain pmr1, stronger effect = lower value 0.984 | locus YGL173C, strain kem1, stronger effect = lower value 0.981 | locus YGL227W, strain vid30, stronger effect = lower value 0.984 | locus YGL240W, strain doc1, stronger effect = lower value 0.959 | locus YGL248W, strain PDE1, stronger effect = lower value 1.01 | locus YGL253W, strain hxk2, stronger effect = lower value 0.981 | locus YGR078C, strain PAC10, stronger effect = lower value 1.01 | locus YGR135W, strain pre9, stronger effect = lower value 1.03 | locus YGR252W, strain gcn5, stronger effect = lower value 0.988 | locus YHR013C, strain ard1, stronger effect = lower value 0.939 | locus YHR027C, strain rpn1, stronger effect = lower value 0.989 | locus YHR030C, strain SLT2, stronger effect = lower value 1.01 and 0.988 | locus YHR079C, strain IRE1 (second series), stronger effect = lower value 1 | locus YHR079C, strain IRE1, stronger effect = lower value 0.985 | locus YHR094C, strain hxt1, stronger effect = lower value 1.01 | locus YHR129C, strain ARP1, stronger effect = lower value 0.997 | locus YHR142W, strain chs7, stronger effect = lower value 1.04 | locus YHR200W, strain rpn10, stronger effect = lower value 1.01 | locus YIL066C, strain RNR3, stronger effect = lower value 1.01 | locus YIL073C, strain SPO22, stronger effect = lower value 1.04 | locus YIL125W, strain kgd1, stronger effect = lower value 1 | locus YIR030C, strain dcg1, stronger effect = lower value 1.02 | locus YJL092W, strain hpr5, stronger effect = lower value 0.982 | locus YJL095W, strain BCK1 (second series), stronger effect = lower value 0.99 | locus YJL095W, strain BCK1, stronger effect = lower value 1.04 and 0.994 | locus YJL115W, strain asf1, stronger effect = lower value 1 | locus YJL129C, strain trk1, stronger effect = lower value 0.999 | locus YJL134W, strain LCB3, stronger effect = lower value 1.01 | locus YJL154C, strain vps35, stronger effect = lower value 0.988 | locus YJL164C, strain tpk1, stronger effect = lower value 1.01 | locus YJL166W, strain qcr8, stronger effect = lower value 0.99 | locus YJL168C, strain set2, stronger effect = lower value 1.01 | locus YJL187C, strain SWE1 (second series), stronger effect = lower value 1.02 | locus YJL187C, strain SWE1, stronger effect = lower value 0.984 | locus YJR043C, strain POL32, stronger effect = lower value 1.01 | locus YJR066W, strain TOR1, stronger effect = lower value 0.908 | locus YKL009W, strain mrt4, stronger effect = lower value 1.02 | locus YKL068W, stronger effect = lower value 1.01 | locus YKL085W, strain MDH1 (second series), stronger effect = lower value 1.02 | locus YKL085W, strain MDH1, stronger effect = lower value 1.02 | locus YKL160W, strain elf1, stronger effect = lower value 1.02 | locus YKL190W, strain CNB1, stronger effect = lower value 1.01 | locus YKR001C, strain vps1, stronger effect = lower value 1 | locus YKR026C, strain gcn3, stronger effect = lower value 0.989 | locus YKR091W, strain srl3, stronger effect = lower value 0.99 | locus YLL001W, strain dnm1, stronger effect = lower value 0.982 | locus YLL026W, stronger effect = lower value 0.987 | locus YLL041C, strain sdh2, stronger effect = lower value 0.992 | locus YLR027C, strain aat2, stronger effect = lower value 0.985 | locus YLR039C, strain RIC1, stronger effect = lower value 1 | locus YLR058C, strain SHM2, stronger effect = lower value 1.01 | locus YLR102C, strain apc9, stronger effect = lower value 1.01 | locus YLR113W, strain HOG1, stronger effect = lower value 0.989 | locus YLR221C, strain rsa3, stronger effect = lower value 1.01 | locus YLR258W, strain gsy2, stronger effect = lower value 0.984 | locus YLR262C, strain YPT6 (second series), stronger effect = lower value 1.01 | locus YLR262C, strain YPT6, stronger effect = lower value 1.02 | locus YLR268W, strain sec22, stronger effect = lower value 1 | locus YLR320W, strain mms22, stronger effect = lower value 0.971 | locus YLR330W, strain CHS5, stronger effect = lower value 1 | locus YLR342W, strain FKS1 (second series), stronger effect = lower value 1.01 | locus YLR342W, strain FKS1, stronger effect = lower value 0.985 | locus YLR357W, strain rsc2, stronger effect = lower value 0.95 | locus YLR370C, strain arc18, stronger effect = lower value 0.991 | locus YLR371W, strain rom2, stronger effect = lower value 1.01 | locus YLR384C, strain iki3, stronger effect = lower value 0.997 | locus YLR418C, strain cdc73, stronger effect = lower value 1.01 | locus YML016C, strain PPZ1, stronger effect = lower value 1.01 | locus YML032C, strain rad52, stronger effect = lower value 1 | locus YML120C, strain ndi1, stronger effect = lower value 1.01 | locus YML124C, strain tub3, stronger effect = lower value 1.01 | locus YMR058W, strain fet3, stronger effect = lower value 0.992 | locus YMR078C, strain ctf18, stronger effect = lower value 1.01 | locus YMR125W, strain sto1, stronger effect = lower value 0.951 | locus YMR129W, stronger effect = lower value 0.997 | locus YMR205C, strain PFK2, stronger effect = lower value 0.957 | locus YMR223W, strain ubp8, stronger effect = lower value 1.02 | locus YMR231W, strain pep5, stronger effect = lower value 0.991 | locus YMR307W, strain GAS1, stronger effect = lower value 1.02 | locus YNL067W, strain RPL9B, stronger effect = lower value 1.03 | locus YNL071W, strain lat1, stronger effect = lower value 0.994 | locus YNL153C, strain GIM3, stronger effect = lower value 1.02 | locus YNL183C, strain NPR1, stronger effect = lower value 0.941 | locus YNL209W, strain ssb2, stronger effect = lower value 1 | locus YNL233W, strain BNI4, stronger effect = lower value 1.01 | locus YNL248C, strain rpa49, stronger effect = lower value 1.01 | locus YNL250W, strain rad50, stronger effect = lower value 1 | locus YNL271C, strain bni1, stronger effect = lower value 1.02 | locus YNL298W, strain CLA4, stronger effect = lower value 1.01 | locus YNL307C, strain MCK1, stronger effect = lower value 1.01 | locus YNL322C, strain KRE1 (second series), stronger effect = lower value 1 | locus YNR049C, strain mso1, stronger effect = lower value 0.986 | locus YNR052C, strain pop2, stronger effect = lower value 1.02 | locus YOL006C, strain TOP1, stronger effect = lower value 1.09 | locus YOL012C, strain htz1 1.21 | locus YOL147C, strain pex11, stronger effect = lower value 1.01 | locus YOR001W, strain rrp6, stronger effect = lower value 1.01 | locus YOR061W, strain CKA2, stronger effect = lower value 1.01 | locus YOR069W, strain VPS5, stronger effect = lower value 1.01 | locus YOR070C, strain gyp1, stronger effect = lower value 0.995 | locus YOR080W, strain dia2, stronger effect = lower value 0.965 | locus YOR083W, strain WHI5, stronger effect = lower value 1.03 | locus YOR106W, strain vam3, stronger effect = lower value 1.02 | locus YOR136W, strain idh2, stronger effect = lower value 1.01 | locus YOR144C, strain elg1, stronger effect = lower value 1 | locus YOR184W, strain ser1, stronger effect = lower value 1.01 | locus YOR231W, strain MKK1, stronger effect = lower value 0.999 | locus YOR265W, strain rbl2, stronger effect = lower value 0.99 | locus YOR270C, strain vph1, stronger effect = lower value 0.983 | locus YOR290C, strain snf2, stronger effect = lower value 0.974 | locus YOR316C, strain cot1, stronger effect = lower value 1.02 | locus YPL051W, strain arl3, stronger effect = lower value 1 | locus YPL055C, strain LGE1, stronger effect = lower value 1.02 | locus YPL078C, strain atp4, stronger effect = lower value 1.01 | locus YPL106C, strain sse1, stronger effect = lower value 0.979 | locus YPL240C, strain hsp82, stronger effect = lower value 0.993 | locus YPL241C, strain CIN2, stronger effect = lower value 1.02 | locus YPL256C, strain CLN2, stronger effect = lower value 1.04 | locus YPR119W, strain clb2, stronger effect = lower value 1 | locus YPR141C, strain kar3, stronger effect = lower value 1.01 | locus YPR163C, strain tif3, stronger effect = lower value 1.01 | locus YPR167C, strain met16, stronger effect = lower value 1 | strain wtn01, stronger effect = lower value 1
